Data on twelve compounds can be found in publication PMC11062922 (Nature Chemical Biology, 2023).

In one assay the test system is AKT3. More on the design: species or system human, MV4-11 + K-562 + COLO205 + SK-N-BE2 + OVCAR-8. Conditions: read-out: apparent Kd; compound concentrations:100 nM and 1000 nM (sheet 'Samples'); n = 1.
Take `O=C1NC(=O)C(c2ccc(Cl)cc2)=C1Nc1ccc(Cl)c(C(=O)O)c1` [SB-360741]: the potency estimated from few doses is 1530 nM.

With `CN1CCC(C(=O)Nc2n[nH]c3nc(-c4ccc(O)cc4)c(Br)cc23)CC1` [SB-732881], the potency estimated from few doses was 1640 nM.

Consider `NC(=O)Nc1sc(-c2ccc(F)cc2)cc1C(N)=O` [GW789449X], for which the potency estimated from few doses was 1830 nM.

For the compound `O=C(Nc1c(F)cccc1F)c1cc(C(=O)c2ccccc2F)c[nH]1` [GSK1326180A], the potency estimated from few doses was 1080 nM.

Consider `CC(C)NC(=O)N1CC[C@H](NC2=Nc3cc(F)ccc3N(CC(F)F)c3ccc(Cl)cc32)C1` [NVS-PAK1-1], for which the potency estimated from few doses was 1760 nM.

In the next assay the test system is ATM. On the set-up: species or system human, MV4-11 + K-562 + COLO205 + SK-N-BE2 + OVCAR-8. Conditions: read-out: apparent Kd; compound concentrations:100 nM and 1000 nM (sheet 'Samples'); n = 1.
In the case of `COc1cc(F)c(F)cc1C(=O)c1cnc(NC2CCN(S(C)(=O)=O)CC2)nc1N` [RO4595655-000], the potency estimated from few doses is 157 nM.

Turning to `CCn1c(=O)c(Oc2ccc(F)cc2F)cc2cnc(NC3CCOCC3)nc21` [RO4367438-000], the potency estimated from few doses was 238 nM.

As for `Cc1cn2c(=O)cc(N3CCOCC3)nc2n1Cc1cccc(Cl)c1Cl` [GSK2334006A], the potency estimated from few doses was 280 nM.

Take `C[C@@H](Oc1cc(-n2cnc3ccc(CN4CCN(C)CC4)cc32)sc1C(N)=O)c1ccccc1C(F)(F)F` [GSK461364]: the potency estimated from few doses is 264 nM.

For the compound `COC(=O)Nc1nc2ccc(Oc3ccc(NC(=O)Nc4cc(C(F)(F)F)ccc4F)cc3)cc2s1.Cl` [GW693917A], the potency estimated from few doses was 222 nM.

For the compound `COc1cc(Nc2cnc(C#N)c(O[C@H](C)CN(C)C)n2)ncc1-c1cnn(C)c1` [CCT244747], the potency estimated from few doses is 179 nM.

`COc1ccc2[nH]c3c4[nH]c5ccc(OC)cc5c4c4c(c3c2c1)C(=O)NC4=O` [GW296115X]: the potency estimated from few doses is 204 nM.

The next assay relates to PRKAG1. On the set-up: species or system human, MV4-11 + K-562 + COLO205 + SK-N-BE2 + OVCAR-8. Conditions: read-out: apparent Kd; compound concentrations:100 nM and 1000 nM (sheet 'Samples'); n = 1.
As for `CCn1c(=O)c(Oc2ccc(F)cc2F)cc2cnc(NC3CCOCC3)nc21` [RO4367438-000], the potency estimated from few doses was 128 nM.

Take `COc1ccc2[nH]c3c4[nH]c5ccc(OC)cc5c4c4c(c3c2c1)C(=O)NC4=O` [GW296115X]: the potency estimated from few doses is 1550 nM.

For `CC(C)NC(=O)N1CC[C@H](NC2=Nc3cc(F)ccc3N(CC(F)F)c3ccc(Cl)cc32)C1` [NVS-PAK1-1], the potency estimated from few doses is 1740 nM.
